About 83,000 compounds went through this panel and 20% of them were active in at least one assay; those are over-represented in the sample as a whole.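 Compound tested at a single concentration for 48 hours in 96-well plates; a percent growth value below 10 was scored as active.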 Active and inactive are the calls of the source.
tested on: MDA-MB-468 breast; experiment: NCI-60 one-dose screen, 48 h (100 = growth as untreated, 0 = no growth, -100 = all killed); settings: 10 µM unless noted

Structure (SMILES)	growth
Cn1cc(-c2csc(-c3cn(C(=O)OC(C)(C)C)c4ccccc34)n2)c2cccnc21	-8.84% (active)
Cc1ccc(-c2c3c(N)nc(-c4cccnc4)nc3nc3c2c(C)nn3-c2ccccc2)cc1	74.6% (inactive)
Cc1ccc(C(C)C)cc1NC(=O)Nc1ccc([N+](=O)[O-])cc1	4.03% (active)
Cc1ccc(S(=O)(=O)N(CC[C@@H]2C[C@H]2c2cc3ccccc3o2)S(=O)(=O)c2ccc(C)cc2)cc1	80% (inactive)
CCOC(=O)C(Cc1ccc(OC)cc1)C(=O)OCC	55.3% (inactive)
Cn1cc(-c2ccc3nc(-c4ccc(CC(=O)ONc5cc(C(C)(C)C)on5)cc4)cnc3c2)cn1	45.8% (inactive)
C#CCN(C)CCCOc1ccc(NCc2ccc(C(=O)NO)cc2)cc1Cl	-5.18% (active)
COc1ccc(-c2nc(N)ncc2Oc2ccccc2OC)c(O)c1	-2.89% (active)
COc1ccc2[nH]c(C(=O)OCc3ccc4c(Br)cc(Br)c(O)c4n3)cc2c1	-77.4% (active)
COc1ccc(/C=C/C(=O)c2cccc(NS(C)(=O)=O)c2)cc1	47% (inactive)
Cc1cc2nc3c4cc([N+](=O)[O-])ccc4n(CCN(C)C)c3nc2cc1C	-39.1% (active)
c1ccc2c(c1)Oc1cccnc1-n1nccc1-2	94.7% (inactive)
CC(C)(C)CC(C)(C)n1nnnc1C(Nc1nccs1)c1cc2cccc3ccc4cccc1c4c32 (centres undefined)	-33.3% (active)
Cc1ccc(S(=O)(=O)NCC[C@@H]2C[C@H]2c2cc3ccccc3s2)cc1	83.7% (inactive)

— PubChem BioAssay (NCI)
